This is an account of results in PubChem BioAssay.

Calls of active or inactive are those of the source.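 How the source made its calls: active means mean inhibition above 46.5%, the solvent-only control mean plus 3 SD; inactive means the rest.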

In this assay the target is Nuclear receptor coactivator 2 (Homo sapiens) (UniProt Q15596). Nature of the assay: SRC2 coactivator transcriptional activity inhibitors, confirmation, cell-based, luminescence, HEK293, triplicate (AID 652008).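 Further: 0% = DMSO-treated cells and 100% = Gossypol at 36 µM.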 The following applies: HEK293 GAL4-SRC2 luciferase reporter, at 8.9 µM, stronger effect = higher value.
Nuclear receptor coactivator 2 (Homo sapiens), sequence (Q15596 whole entry, looked up, the tested form may be a part): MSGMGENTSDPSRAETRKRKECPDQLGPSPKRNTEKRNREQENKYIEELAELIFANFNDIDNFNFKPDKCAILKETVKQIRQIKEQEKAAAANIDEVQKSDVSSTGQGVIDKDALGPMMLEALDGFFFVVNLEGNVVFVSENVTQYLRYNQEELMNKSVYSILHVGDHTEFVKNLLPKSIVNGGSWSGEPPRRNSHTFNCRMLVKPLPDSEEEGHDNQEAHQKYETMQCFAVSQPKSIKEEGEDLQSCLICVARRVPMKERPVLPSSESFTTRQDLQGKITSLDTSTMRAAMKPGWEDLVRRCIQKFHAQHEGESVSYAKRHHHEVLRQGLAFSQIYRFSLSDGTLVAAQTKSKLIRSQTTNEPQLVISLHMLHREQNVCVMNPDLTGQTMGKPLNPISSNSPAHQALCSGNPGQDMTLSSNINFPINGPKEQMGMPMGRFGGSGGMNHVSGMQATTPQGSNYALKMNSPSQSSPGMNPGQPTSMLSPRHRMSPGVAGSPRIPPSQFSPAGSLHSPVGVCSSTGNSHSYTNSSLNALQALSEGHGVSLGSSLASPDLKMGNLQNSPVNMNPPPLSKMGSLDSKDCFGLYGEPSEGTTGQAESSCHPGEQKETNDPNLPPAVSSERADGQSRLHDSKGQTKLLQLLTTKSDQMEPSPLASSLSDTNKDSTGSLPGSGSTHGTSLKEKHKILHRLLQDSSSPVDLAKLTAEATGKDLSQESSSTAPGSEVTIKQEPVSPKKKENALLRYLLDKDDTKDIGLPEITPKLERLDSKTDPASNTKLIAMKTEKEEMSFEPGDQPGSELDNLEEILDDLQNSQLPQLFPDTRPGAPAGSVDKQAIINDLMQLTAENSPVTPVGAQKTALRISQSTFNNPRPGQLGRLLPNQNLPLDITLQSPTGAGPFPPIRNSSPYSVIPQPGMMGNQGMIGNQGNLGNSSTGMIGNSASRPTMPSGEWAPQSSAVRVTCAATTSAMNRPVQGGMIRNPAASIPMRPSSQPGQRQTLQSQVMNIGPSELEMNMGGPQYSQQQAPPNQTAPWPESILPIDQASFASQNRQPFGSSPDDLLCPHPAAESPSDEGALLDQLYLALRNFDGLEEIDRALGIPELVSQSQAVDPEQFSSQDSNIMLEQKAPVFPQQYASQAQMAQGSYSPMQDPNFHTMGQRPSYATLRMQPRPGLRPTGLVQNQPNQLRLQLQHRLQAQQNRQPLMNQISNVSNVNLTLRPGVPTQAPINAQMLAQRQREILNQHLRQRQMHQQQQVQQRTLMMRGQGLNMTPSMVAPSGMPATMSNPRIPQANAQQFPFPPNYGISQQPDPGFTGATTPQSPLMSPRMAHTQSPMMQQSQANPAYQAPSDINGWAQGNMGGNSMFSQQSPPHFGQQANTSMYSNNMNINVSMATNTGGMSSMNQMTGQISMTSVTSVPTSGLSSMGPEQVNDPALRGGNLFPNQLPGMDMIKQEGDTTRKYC
`CC(=O)Nc1nc(-c2ccc3c(c2)CCN3C(=O)C2CC2)c(C)s1`: the inhibition is 49.3% (active).
In the case of `CCOc1cccc(NC(=O)C2CC(=O)N(c3ccc(F)cc3)C2)c1` (stereo not given), the inhibition was -14.1% (inactive).
As for `COc1ccc(OC)c(CC(=O)Nc2ccc3c(c2)c(=O)n(C)n3Cc2cccc(C(F)(F)F)c2)c1`, the inhibition is -6.44% (inactive).
Next, `Cc1c(CCC(=O)O)c(=O)oc2cc3oc4c(c3cc12)CCCC4`: 69.2% (active); `COc1cc(/C=C/C(=O)c2ccc3c(c2)OCCO3)cc(OC)c1OC`: 29.2% (inactive).
Consider `Cc1ccc2cccc(NS(=O)(=O)c3ccccc3)c2n1`, for which the inhibition was -19.5% (inactive).
For `CC(C)C[C@H]1CN(CCCC[C@H]2CNC(=O)C(=O)N2CCc2ccccc2)C(=O)C(=O)N1CCC1CCCCC1`, the inhibition is -17.3% (inactive).
Next, `CC1=CC(C)(C)Nc2ccc(OC(=O)c3ccco3)cc21`: 31.6% (inactive); `O=C(NCCS(=O)(=O)N1CCN(c2ccc(F)cc2)CC1)c1ccc(Br)o1`: -4.89% (inactive); `CCCCOc1ccc(C2(C)NC(=O)NC2=O)cc1` (stereo not given): -2.28% (inactive).
For the compound `O=S(=O)(Cc1ccccc1Cl)NCCc1ccc(F)cc1`, the inhibition is -1.95% (inactive).
Consider `COC(=O)c1ccc2c(=O)[nH]c(COC(=O)c3[nH]c(C)c(C(C)=O)c3C)nc2c1`, for which the inhibition was 12.3% (inactive).
Next, `Cc1ccc(/C=C2\SC(=S)N(CCCC(=O)Nc3ccccc3C(=O)O)C2=O)cc1`: 59.4% (active); `CC(C)COc1ccc(C(=S)N2CCCC2)cc1`: 40.6% (inactive); `COCCN(C(=O)Cc1ccc(S(=O)(=O)N2CCOCC2)s1)c1c(N)n(CC(C)C)c(=O)[nH]c1=O`: -13.1% (inactive).
